# GLD-1 TGE inh = GLD-1-TGE RNA interaction inhibition (C. elegans); inhibition, % at 5.96 µM; actives 0.44% (n = 320,000); purified GLD-1 + fluorescein TGE RNA, fluorescence polarization;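 active means percent inhibition above a per-plate cutoff, the plate mean of test compounds plus 3 SD, cut at about 30% in these data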;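 further: 0% = DMSO wells with GLD-1 and probe and 100% = wells lacking GLD-1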
# Target sequence (Q17339 whole entry, looked up): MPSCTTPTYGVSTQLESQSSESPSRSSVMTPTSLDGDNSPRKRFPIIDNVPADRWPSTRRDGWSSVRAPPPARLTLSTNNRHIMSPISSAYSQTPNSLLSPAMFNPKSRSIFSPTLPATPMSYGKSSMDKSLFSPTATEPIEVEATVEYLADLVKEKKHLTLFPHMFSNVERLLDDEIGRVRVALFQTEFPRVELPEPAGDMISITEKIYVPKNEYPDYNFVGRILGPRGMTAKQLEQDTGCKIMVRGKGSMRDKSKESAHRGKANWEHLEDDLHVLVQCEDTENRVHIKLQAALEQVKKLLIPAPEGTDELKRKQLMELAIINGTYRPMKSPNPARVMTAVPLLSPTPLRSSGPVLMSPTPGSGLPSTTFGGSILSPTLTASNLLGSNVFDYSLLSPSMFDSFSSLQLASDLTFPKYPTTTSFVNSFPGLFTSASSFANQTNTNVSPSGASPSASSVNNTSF
# EBV gp42 inh = blocks Epstein-Barr virus glycoprotein 42 binding | inhibition, % (tested at 21.74 µM) | actives 0.42% (n = 220,000) | Fluorescence polarization binding assay, mP read-out | Q1HVG2; in the data active means inhibition above about 50%
# E coli Lon inh = inhibits E. coli Lon protease | AID 602123 | purified E. coli Lon protease, fluorescence polarization | inhibition, % at 7.94 µM | actives 0.42% (n = 360,000) | P0A9M0; in the data active means inhibition above about 13%, passing the limit was not always enough;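 further: 0% = enzyme with probe and DMSO and 100% = no enzyme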
# MEX-5 binding = C. elegans MEX-5 TCR-2 RNA binding activity; actives 0.38% (n = 300,000); MEX-5/FITC-TCR2 RNA binding, fluorescence polarization; hits give low values; Q9XUB2; activity score (negative = inhibition of binding), % at 10 µM;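 active means inhibition past about -25% in most replicates, and total fluorescence under double the plate's negative control median, limit read from the data; inconclusive means replicates evenly split on the limit, or fluorescence at least double controls; inactive means too little inhibition in most replicates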;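 further: 0% = DMSO and -100% = 5 µM competing unlabeled TCR2 RNA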
# Bcl-xL primary = blocks human Bcl-xL binding to Bim BH3 peptide | Q07817 | GST-Bcl-xL / FITC-Bim BH3 peptide fluorescence polarization | inhibition, % at 10.9 µM | actives 0.7% (n = 320,000) | AID 2129;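 active means inhibition above the mean of all tested compounds plus 3 SD, cutoff set per campaign, cut at about 30% in these data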;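 further: 0% = DMSO wells and 100% = unlabeled Bim-BH3 peptide competitor; inhibitors lower millipolarization by displacing the labeled peptide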
# MCL1-BIM inh = inhibitors of human MCL1 binding to BIM-BH3 peptide; actives 0.68% (n = 320,000); inhibition, % at 10.9 µM; Q07820; GST-MCL1 / FITC-Bim-BH3 fluorescence polarization;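 active means inhibition above the mean inhibition of all tested compounds plus 3 SD, set per campaign, cut at about 40% in these data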;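 further: 0% = DMSO wells and 100% = unlabeled Bim-BH3 peptide control; higher means more loss of mP so more displacement of Bim peptide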
# Bcl-xL conf = counter-screen for MCL1 inhibitors: confirmation of human Bcl-xL inhibitors; actives 54% (n = 1,700); AID 2166; GST-Bcl-xL / FITC-Bim BH3 peptide FP binding; shares compounds with MCL1-BIM inh; inhibition, % at 10.9 µM;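 active means inhibition above a cutoff equal to the mean inhibition of all tested compounds plus 3 SD, cut at about 30% in these data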;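 further: 0% = DMSO wells and 100% = unlabeled Bim BH3 control peptide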
# MCL1 BIM confirm = confirmation of human MCL1 and BIM-BH3 interaction inhibitors. shares compounds with MCL1-BIM inh. inhibition, % at 10.9 µM. GST-MCL1 / FITC-Bim-BH3 fluorescence polarization. AID 2168. actives 61% (n = 1,700);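 active means inhibition above the average of all tested compounds plus 3 SD, cut at about 40% in these data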;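 further: 0% = DMSO wells and 100% = unlabeled Bim-BH3 control peptide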
# The depositor's hits bear a star; ? = inconclusive; . = no result given; ! = not active in a repeat. In the library only some 1.5% were active in any assay of this set; here they are far more common.
SMILES,GLD-1 TGE inh,EBV gp42 inh,E coli Lon inh,MEX-5 binding,Bcl-xL primary,MCL1-BIM inh,Bcl-xL conf,MCL1 BIM confirm
O=C(O)C1=C[C@H](c2coc3ccccc3c2=O)C[C@H](OCCCCO)O1,16,-16,6,-2,9,59*,13,7
Cc1ccc2c(c1C)NC(C(=O)O)C1CC=CC21 (stereo unspecified),-1,87*!,-6,-1,48*,76*,47*,89*
CN1CCc2cccc3c2[C@H]1Cc1ccc(O)c(O)c1-3,7,-1,3,-84*,36*,56*,42*,70*
N#CC1=C(N)C(C#N)(C#N)C(c2cccnc2)C2CCCC=C12 (stereo unspecified),60*,49,.,-26*,84*,81*,75*,85*
COC(=O)c1ccccc1Oc1ccc(NC(=O)C(C)(C)CCl)cc1,-7,7,1,2,3,3,.,.
C/C(=N/OC(=O)c1c(-c2ccccc2Cl)noc1C)c1cnccn1,-5,-4,-16,3,2,-4,.,.
O=S(=O)(Nc1ncccn1)c1ccc(-n2cnnn2)cc1,0,-1,4,-1,0,-2,.,.
CCOc1ccc(C(Nc2cccnc2)c2cc(Cl)c3cccnc3c2O)cc1 (stereo unspecified),-6,19,-3,3,17,28,.,.
CCOC(=O)C1=C(COC(=O)C(CC)Oc2ccccc2)NC(=O)NC1C (stereo unspecified),3,.,-6,1,-7,-7,.,.
CNc1cccccc1=S,28,11,1,-7,54*,78*,28,27
Cc1ccc(S(=O)(=O)C(C#N)c2nc3ccccc3nc2OC(C)C)cc1 (stereo unspecified),1,0,-8,-9,6,1,.,.
COc1cccc(-n2c(SCc3cc(=O)oc4cc(O)c(O)cc34)nc3ccccc3c2=O)c1,9,25,-4,0,13,51*,21,63*
CCN(CC)c1ccc2c(c1)CCCN2,90*,-20,.,-8,105*,128*,28,19
CCCOc1ccc(CNC(=S)Nc2ccccc2)cc1Cl,5,.,6,2,7,42*,7,9
COc1ccc(OCC(O)CNC(=O)c2ccc(OC)cc2)cc1 (stereo unspecified),-5,-6,2,-1,4,44*,5,7
O=C1CN(C(=O)NCCC(=O)NC2CCCCC2)c2ccccc2N1,7,.,5,4,8,69*,3,-8
Cc1cc(-n2c(=O)c(C#N)cc3c(=O)n4ccccc4nc32)no1,17,35,-1,-15,43*,56*,45*,58*
O=C(CNc1cccc2ccccc12)N/N=C/c1ccc(C(=O)O)cc1,6,-3,-2,-4,7,68*,13,52*
O=C(O)c1ccccc1/C=N/NC(=O)c1cc(-c2ccco2)nc2ccccc12,3,59*,-11,-16,25,64*,42*,91*
Cc1nc(SCC(=O)Nc2nc3ccccc3s2)c(C#N)c(C)c1C,1,-14,-14,0,-1,-9,.,.
CCOc1ccc(N2C(=O)C3Sc4[nH]c(=O)sc4C(/C=C/c4ccccc4)C3C2=O)cc1 (stereo unspecified),42*,-11,-40,-1,57*,42*,-4,-16
O=C(CSc1nnc(-c2ccc(O)cc2)n1Cc1ccccc1)NNC(=O)c1ccc(Br)cc1,-3,16,0,-2,2,-1,.,.
COc1cccc(NC(=O)CSc2nnc3ccc(-c4ccccn4)nn23)c1,.,.,-10,-2,.,.,.,.
COc1ccc2ccc3c(c2c1)N=C[C@]1(O3)N(C)c2ccccc2C1(C)C,5,-20,-8,2,40*,57*,39*,39
c1ccc(-c2nnc(CN3CCCc4ccccc43)o2)cc1,-4,-2,-18,-6,65*,72*,46*,68*
SMILES,GLD-1 TGE inh,EBV gp42 inh,E coli Lon inh,MEX-5 binding,Bcl-xL primary,MCL1-BIM inh,Bcl-xL conf,MCL1 BIM confirm
O=C1NC(=S)SC1=C1CCCC1,-7,-16,-6,4,12,44*,26,60*
COc1ccccc1OCC(=O)N/N=C/C=C/c1ccc([N+](=O)[O-])o1,-5,-1,-5,0,19,41*,6,18
O=C(Nc1cc(S(=O)(=O)N2CCOCC2)ccc1N1CCOCC1)c1cccs1,1,.,9,.,0,-4,.,.
COCCNC(=O)C1(C)CCCN(CCC(=O)c2ccc(Br)cc2)C1 (stereo unspecified),.,.,3,.,.,.,.,.
CCOC(=O)c1ccc(NC(=O)CSc2nncn2-c2cccnc2)cc1,-3,.,0,-3,1,-4,.,.
N#Cc1c(N)nc2c3c(sc(=N)c2c1N)NC(=O)CC3c1c(F)cccc1Cl (stereo unspecified),5,4,-14,-1,18,18,.,.
COc1ccccc1N1CCN(c2ccc3c(c2)S(=O)(=O)c2cccc(C(=O)NCc4ccc(F)cc4)c2C3=O)CC1,.,.,-1,.,.,.,.,.
Cc1ccc(-c2nn(-c3ccccc3)cc2/C=C2\SC(=S)N(CC(=O)O)C2=O)cc1,-4,22,-12,1,8,70*,16,10
O=C(CCN1C(=O)/C(=C/c2ccco2)SC1=S)Nc1ccc(C(=O)O)c(O)c1,-5,.,-27,-20,25,65*,32*,54*
Cc1ccc(-c2c(C(=O)N/N=C/c3c[nH]c4ccccc34)nnn2-c2nonc2N)cc1,3,.,-2,1,-3,-6,.,.
CCOC(=O)C1=C(COC(=O)c2ccc(OC(C)C)cc2)NC(=O)NC1C (stereo unspecified),7,.,-14,5,2,-2,.,.
COc1cc([N+](=O)[O-])ccc1-c1ccc(/C=N\n2cnnc2)o1,.,.,5,-12,.,.,.,.
Cc1ccccc1C1C(C#N)=C2N=C(N)c3c(sc4c3CCCCC4)N2C2=C1C(=O)CC(C)(C)C2 (stereo unspecified),48*,13,-7,-2,55*,54*,39*,51*
COc1ccc(C(=O)N/N=C/c2c[nH]c3ccccc23)cc1,-1,.,-4,1,3,11,.,.
Cc1cccc(-n2c(O)c(C=Nc3ccc4c(c3)OCO4)c3ccccc3c2=O)n1,-62,-78,-1,-36*,26,40*,0,-16

# Compound activity: PubChem, several laboratories
